“And” between values parts separate entries of the source, which are not always exact repeats. Identical values can stand only once. Results filed as inconclusive are left out. Values without a mark were called inactive. The source made the active and inactive calls. The call rests on the fitted dose curve; in most records, active means well fitted cell-killing curve with a large enough effect; inconclusive means small, poorly fitted or top-dose-only effect, or effect the other way; inactive means no such curve, though single readings can be large or run the other way.
Experiment: Viability qHTS for spleen associated tyrosine kinase inhibitor (SYKi) drug resistant MV4-11 cells (AID 1963824); further: nearly all actives have a fitted effect of over 35% in size
Details: SYKi-resistant MV4-11 viability, CellTiter-Glo, 72 h; series mostly up to 45 µM; viability, % of control: at the top concentration
Summary of the method: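 SYK-inhibitor-resistant MV4-11 AML cells were seeded at 500 per well onto compound and cultured 72 hours (37 °C, 5% CO2). CellTiter-Glo was then added, and after 10 min at room temperature, luminescence gave viability.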
In the case of `c1ccc(CC2=NCCN2)cc1`, the “viability, % of control” value is reported as 87.6%. With `Cc1[nH]nc(C(F)(F)F)c1Cc1sc2c(c1C(=O)N1C[C@](C)(O)CO1)c(=O)n(C)c(=O)n2C(C)C` the Potency was “inactive”. In the case of `CCN(CC)C(C)CN1c2ccccc2Sc2ccccc21` (stereo not given), the “viability, % of control” value is reported as 74.8%. With `CCN(CC)C(=O)N1CCN(C)CC1` the “viability, % of control” value was 117%. In the case of `CCN(CCCOc1ccc2c(Nc3cc(CC(=O)Nc4cccc(F)c4)[nH]n3)ncnc2c1)CCOP(=O)(O)O`, the Potency is reported as 58 nM (active) and 372 nM (active). In the case of `Nc1ccc(F)cc1NC(=O)c1ccc(CNC(=O)/C=C/c2cccnc2)cc1`, the Potency is reported as 0.833 µM (active). With `COc1cc(C)c(/C=C/C(C)=C/C=C/C(C)=C/C(=O)O)c(C)c1C` the Potency was 4.68 µM (active). In the case of `Nc1nc(F)nc2c1ncn2C1OC(COP(=O)(O)O)C(O)C1O` (stereo not given), the Potency is reported as 14.8 µM (active). For `COc1c(C)c2c(c(O)c1C/C=C(\C)CCC(=O)O)C(=O)OC2`, the Potency was 473 nM (active) and 934 nM (active). In the case of `CC(C)(C)c1[nH]cnc1/C=c1\[nH]c(=O)/c(=C/c2ccccc2)[nH]c1=O`, the Potency is reported as 0.0934 µM (active). In the case of `O=C1c2ccccc2C(=O)C1c1ccc(Br)cc1`, the “viability, % of control” value is reported as 60.7%. With `CCN(CC)CCOC(=O)C1(C2CCCCC2)CCCCC1` the “viability, % of control” value was 65.9%. For `CC(C)C(=O)OCC(=O)[C@@]12O[C@H](C3CCCCC3)O[C@@H]1C[C@H]1[C@@H]3CCC4=CC(=O)C=C[C@]4(C)[C@H]3[C@@H](O)C[C@@]12C`, the Potency was 2.95 µM (active). With `CCCCCOc1ccccc1/C(=C\SC)n1ccnc1` the Potency was 18.8 µM (active). With `COc1cc2ncnc(Nc3ccc(O)c(Br)c3)c2cc1OC` the Potency was 1.64 µM (active) and 1.66 µM (active). With `NC(=O)c1cccc2c(NC(CN3CCC3)c3ccc(Cl)c(C(F)(F)F)c3)ncnc12` (stereo not given) the Potency was 2.35 µM (active). With `C/C(=N\NC(=O)c1cccc(S(=O)(=O)N2CCOCC2)c1)c1cc(Cl)ccc1O` the Potency was 0.742 µM (active). For `COc1ccc(Cl)c(Nc2ncnc3cc(OCC4CCN(C)CC4)c(OC)cc23)c1`, the Potency was 5.17 µM (active). For `Cc1nc(NC(=O)N2CCC[C@H]2C(N)=O)sc1-c1csc(C(C)(C)C)n1`, the Potency was 7.42 µM (active). With `COc1ccc2cc1Oc1cc3c(cc1OC)CC[N+](C)(C)[C@H]3Cc1ccc(cc1)Oc1c(OC)c(OC)cc3c1[C@@H](C2)[N+](C)(C)CC3` the “viability, % of control” value was 63.4%. For `CCOC(=O)c1ccnc(CNCC(=O)N(CC)CCN(C)C)c1`, the “viability, % of control” value was 73.8%. For `CCNC1(C(N)=O)CCN(c2ncnc3c2nc(-c2ccccc2Cl)n3-c2ccc(Cl)cc2)CC1`, the Potency was 16.6 µM (active). With `CCC(=O)O[C@]1(C(=O)CCl)[C@@H](C)C[C@H]2[C@@H]3CCC4=CC(=O)C=C[C@]4(C)[C@@]3(F)[C@@H](O)C[C@@]21C` the Potency was 15 µM (active) and 14.8 µM (active). In the case of `CC(=O)OC[C@H]1O[C@@](COC(C)=O)(O[C@H]2O[C@H](COC(C)=O)[C@@H](OC(C)=O)[C@H](OC(C)=O)[C@H]2OC(C)=O)[C@@H](OC(C)=O)[C@@H]1OC(C)=O`, the “viability, % of control” value is reported as 86.2%. In the case of `O=C(O)CCCc1ccccc1`, the Potency is reported as “inactive”. In the case of `CNS(=O)(=O)c1ccc2c(c1)/C(=C/c1[nH]c3c(c1CCCN1CCN(C)CC1)CCCC3)C(=O)N2`, the Potency is reported as 0.332 µM (active). In the case of `O=C(O)[C@@H]1[C@H]2C[C@H]3c4[nH]c5ccccc5c4CCN3C[C@@H]2CC[C@@H]1O`, the Potency is reported as 5.96 µM (active). For `NC(=O)/C(=C/n1cnc(-c2cc(C(F)(F)F)cc(C(F)(F)F)c2)n1)c1cncnc1`, the Potency was 0.235 µM (active). With `C#C[C@]1(O)CC[C@H]2[C@@H]3CCC4=Cc5oncc5C[C@]4(C)[C@H]3CC[C@@]21C` the Potency was 8.41 µM (active). In the case of `CC1=C(C(=O)O)N2C(=O)[C@@H](NC(=O)[C@H](N)c3ccccc3)[C@H]2SC1`, the “viability, % of control” value is reported as 103%. With `C=CC(=O)N1CC/C(=C\c2ccc(F)c([N+](=O)[O-])c2)C(=O)/C(=C/c2ccc(F)c([N+](=O)[O-])c2)C1` the Potency was 0.0332 µM (active). With `O=C(O)c1ccccc1NCCc1ccccc1` the “viability, % of control” value was 54.8%. In the case of `CCc1cc(/C(C)=N/OCc2ccc(C3CCCCC3)c(C(F)(F)F)c2)ccc1CN1CC(C(=O)O)C1`, the Potency is reported as 14.8 µM (active). In the case of `NNc1nnc(NN)c2ccccc12`, the “viability, % of control” value is reported as 72.3%. For `C=C1c2cccc(O)c2C(O)=C2C(=O)[C@]3(O)C(O)=C(C(N)=O)C(=O)[C@@H](N(C)C)[C@@H]3[C@@H](O)[C@H]12`, the “viability, % of control” value was 76.6%. In the case of `CC(C)NCCCC1(C(N)=O)c2ccccc2-c2ccccc21`, the “viability, % of control” value is reported as 74.5%. With `CC[C@@]1(O)C(=O)OCc2c1cc1n(c2=O)Cc2c-1nc1ccccc1c2CCNC(C)C` the Potency was 0.0059 µM (active). With `C[C@H]1C[C@H]2[C@@H]3CCC4=CC(=O)C=C[C@]4(C)[C@@]3(Cl)[C@@H](O)C[C@]2(C)[C@@]1(O)C(=O)CO` the Potency was 13.3 µM (active). With `CC(C)n1nc(-c2cc3cc(O)ccc3[nH]2)c2c(N)ncnc21` the Potency was 668 nM (active) and 291 nM (active). With `O=C(Nc1cc(Oc2cc(F)c(NC(=O)C3(C(=O)Nc4ccc(F)cc4)CC3)cc2F)ccn1)C1CC1` the Potency was 25.9 nM (active) and 66.1 nM (active).
Potency means the concentration at half of the fitted maximal effect.
